Data published in PubChem BioAssay (Tox21).
Inconclusive results are not listed. A number with no mark means an inactive call. The source made the active and inactive calls. Calls come from the whole dose curve; as a rule, active = well fitted curve in the direction sought with a large enough effect in the repeat runs; inconclusive = weak or mixed curves; inactive = no such curve, though single readings can be large; an effect the other way counts as inactive or inconclusive.

Assay: qHTS RealTime-Glo MT Cell Viability Assay in HepG2 cells - 40 hour (AID 1224870); note: nearly all actives have a fitted effect of over 50% in size
Conditions: RealTime-Glo luminescence; series mostly up to 76.8 µM; activity change, negative = cytotoxic: at the top concentration
Outline: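 HepG2 cells (600/well) mixed with RealTime-Glo MT reagent, settled 5 h at 37 C/5% CO2 before compound addition. Nonlytic NanoLuc luminescence from viable-cell prosubstrate reduction read repeatedly during 40 h treatment at 37 C.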
% is set by controls: 0 for no effect and ±100 for the full control effect.

Compound | activity change, negative = cytotoxic
COC(=O)c1ccc(OC)cc1 | 8.41%
Cc1ccsc1C(=CCCN1CCC[C@@H](C(=O)O)C1)c1sccc1C | -2.85% [at 35.3 µM]
CC1=NN(c2cc(Cl)c(S(=O)(=O)O)cc2Cl)C(=O)C1N=Nc1ccc(S(=O)(=O)O)cc1 (stereo not given) | -12.8%
Cc1onc(-c2ccccc2)c1C(=O)Cl | 1.04% [at 35.3 µM]
CCCCCOc1ccc(C2SC(=O)NC2=O)cc1OCC (stereo not given) | -2.96% [at 35.3 µM]
C=CCCC=C | 15.8%
CCCCCCCCOC(=O)CCCCCCCCC(=O)OCCCCCCCC | 0.1%
CC1=CC(=O)CC(C)(C)C1=O | 0.714%
CN1CCN(c2c(F)cc3c(=O)c(C(=O)O)cn4c3c2SCC4)CC1 | 3.26% [at 35.3 µM]
CCC(=O)O[C@]1(C(=O)SCF)[C@H](C)C[C@H]2[C@@H]3C[C@H](F)C4=CC(=O)C=C[C@]4(C)[C@@]3(F)[C@@H](O)C[C@@]21C | -1.96% [at 35.3 µM]
NS(=O)(=O)c1cc(-c2nn[nH]n2)c(NCc2cccs2)cc1Cl | 0.656% [at 35.3 µM]
CCN1CC(CCN2CCOCC2)C(c2ccccc2)(c2ccccc2)C1=O (stereo not given) | 3.09% [at 35.3 µM]

Assay: A CellTox Green Cytotoxicity Assay to monitor cytotoxicity in HEK293 cells - 40 hour (AID 1224871); note: nearly all actives have a fitted effect of over 45% in size; note: potency is the fitted concentration of half-maximal effect
Conditions: CellTox Green fluorescence; series mostly up to 76.8 µM; cytotoxicity increase: at the top concentration
Outline: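 Homogeneous no-lysis format: HEK293 cell suspension mixed with CellTox Green reagent, seeded, incubated 5 h at 37 C/5% CO2, then dosed by pintool with compound in DMSO.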

Compound | Potency | cytotoxicity increase
CCCCCCCCc1ccc(S(=O)(=O)O)cc1 | 54.5 µM (active) | 
CC1=C(CC(=O)O)c2cc(F)ccc2/C1=C\c1ccc(S(C)(=O)=O)cc1 |  | -3.37% [at 35.3 µM]
CC(C)NCC(O)COc1ccc(CCOCC2CC2)cc1 (stereo not given) |  | 1.21% [at 35.3 µM]
C1CCOC1 |  | -3.73%
C=O |  | -9.96%
COc1nc(C)nc(NC(=O)NS(=O)(=O)c2ccccc2OCCCl)n1 |  | 5.85%
O=C(O)[C@@H]1CSCN1 |  | -6.81% [at 35.3 µM]
O=C(O)[C@@H](O)[C@H](O)[C@H](O)[C@@H](O)C(=O)O |  | -14.8% [at 35.3 µM]
CN1CCN(C2=Nc3ccccc3Oc3ccc(Cl)cc32)CC1 |  | 5.68% [at 35.3 µM]
CC(C)O |  | 12.8%
CCC1(C)NC(=O)NC1=O (stereo not given) |  | -9.37%
CC/C=C\CCOC(=O)C(C)C |  | 2.07%
CCCCCCCOC(=O)CCC |  | 27.6%
CCCCCCC |  | 8.58%
OCCN1CCN(CCO)CC1 |  | -7.66%
O=C1CCCc2ccccc21 |  | -7.61%
O=C1C=CC(=O)O1 |  | -0.186%
O=C(O)c1ccccc1Nc1cc(Cl)ccc1C(=O)O |  | -12.4% [at 15.8 µM]
CCc1cc2cc(OC)c(OC)cc2c(Cc2ccccc2)n1 |  | -3.7% [at 35.3 µM]
CN1CCC[C@@H]1Cc1c[nH]c2ccc(CCS(=O)(=O)c3ccccc3)cc12 |  | 0.264% [at 35.3 µM]

Compound | Potency | cytotoxicity increase
Cc1cc2nc(N)sc2cc1C |  | 1.59%
CCCNC(C)C(=O)Nc1c(C)csc1C(=O)OC (stereo not given) |  | -15.5% [at 35.3 µM]
Cc1cc(NS(=O)(=O)c2ccc(N)cc2)nc(C)n1 |  | -18.8% [at 35.3 µM]
CCCCCCCCCCCCCCCCOP(=O)([O-])OCC[N+](C)(C)C |  | 24.5% [at 35.3 µM]
NC1=NCC2c3ccccc3Cc3ccccc3N12 (stereo not given) |  | -5.44% [at 35.3 µM]
Cc1ccc(C)c(N)c1 |  | 5.15%
O=C1N(c2ccccc2)c2ccccc2C1(Cc1ccncc1)Cc1ccncc1 |  | -1.62% [at 35.3 µM]
COC(=O)c1ccc(OC)cc1 |  | -0.71%
Cc1ccsc1C(=CCCN1CCC[C@@H](C(=O)O)C1)c1sccc1C |  | 4.74% [at 35.3 µM]
CC1=NN(c2cc(Cl)c(S(=O)(=O)O)cc2Cl)C(=O)C1N=Nc1ccc(S(=O)(=O)O)cc1 (stereo not given) |  | -14.4%
Cc1onc(-c2ccccc2)c1C(=O)Cl |  | -0.669% [at 35.3 µM]
CCCCCOc1ccc(C2SC(=O)NC2=O)cc1OCC (stereo not given) |  | -4.11% [at 35.3 µM]
C=CCCC=C |  | 17.4%
CCCCCCCCOC(=O)CCCCCCCCC(=O)OCCCCCCCC |  | 25.6%
CC1=CC(=O)CC(C)(C)C1=O |  | 11.1%
CN1CCN(c2c(F)cc3c(=O)c(C(=O)O)cn4c3c2SCC4)CC1 |  | -11.8% [at 35.3 µM]
CCC(=O)O[C@]1(C(=O)SCF)[C@H](C)C[C@H]2[C@@H]3C[C@H](F)C4=CC(=O)C=C[C@]4(C)[C@@]3(F)[C@@H](O)C[C@@]21C |  | 9.52% [at 35.3 µM]
NS(=O)(=O)c1cc(-c2nn[nH]n2)c(NCc2cccs2)cc1Cl |  | 1.47% [at 35.3 µM]
CCN1CC(CCN2CCOCC2)C(c2ccccc2)(c2ccccc2)C1=O (stereo not given) |  | 8.55% [at 35.3 µM]

Assay: qHTS RealTime-Glo MT Cell Viability Assay in HEK293 cells - 16 hour (AID 1224872); note: nearly all actives have a fitted effect of over 50% in size; note: potency is the fitted concentration of half-maximal effect; for activity change, negative = cytotoxicity: top concentration of the series differs between compounds
Conditions: RealTime-Glo luminescence; series mostly up to 76.8 µM; activity change, negative = cytotoxicity: at the top concentration
Outline: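 Viability tracked continuously by luminescence as live cells reduce a prosubstrate for NanoLuc; HEK293 cells preincubated 5 h, compound-treated at 37 C, and read at 0, 8, 16, 24, 32 and 40 h.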

Compound | activity change, negative = cytotoxicity | Potency
CCCCCCCCc1ccc(S(=O)(=O)O)cc1 | -5.17% | 
CC1=C(CC(=O)O)c2cc(F)ccc2/C1=C\c1ccc(S(C)(=O)=O)cc1 | -1.52% [at 35.3 µM] | 
CC(C)NCC(O)COc1ccc(CCOCC2CC2)cc1 (stereo not given) | -5.81% [at 35.3 µM] | 
C1CCOC1 | 2.38% | 
C=O | 2.89% | 
COc1nc(C)nc(NC(=O)NS(=O)(=O)c2ccccc2OCCCl)n1 | 2.42% | 
O=C(O)[C@@H]1CSCN1 | 1.77% [at 35.3 µM] | 
O=C(O)[C@@H](O)[C@H](O)[C@H](O)[C@@H](O)C(=O)O | 6.17% [at 35.3 µM] | 
CN1CCN(C2=Nc3ccccc3Oc3ccc(Cl)cc32)CC1 | -14.2% [at 35.3 µM] | 
CC(C)O | -2.94% | 
CCC1(C)NC(=O)NC1=O (stereo not given) | 4.44% | 
CC/C=C\CCOC(=O)C(C)C | 0.511% | 
CCCCCCCOC(=O)CCC | 13.9% | 
CCCCCCC | -17.5% | 
OCCN1CCN(CCO)CC1 | 2.84% | 
O=C1CCCc2ccccc21 | 14.7% | 
O=C1C=CC(=O)O1 | 13.9% | 
O=C(O)c1ccccc1Nc1cc(Cl)ccc1C(=O)O | 1.77% [at 15.8 µM] | 
CCc1cc2cc(OC)c(OC)cc2c(Cc2ccccc2)n1 |  | 16.9 µM (active)
CN1CCC[C@@H]1Cc1c[nH]c2ccc(CCS(=O)(=O)c3ccccc3)cc12 | 2.58% [at 35.3 µM] | 

Compound | activity change, negative = cytotoxicity | Potency
Cc1cc2nc(N)sc2cc1C | 8.08% | 
CCCNC(C)C(=O)Nc1c(C)csc1C(=O)OC (stereo not given) | -2.04% [at 35.3 µM] | 
Cc1cc(NS(=O)(=O)c2ccc(N)cc2)nc(C)n1 | 1.39% [at 35.3 µM] | 
CCCCCCCCCCCCCCCCOP(=O)([O-])OCC[N+](C)(C)C | -0.926% [at 35.3 µM] | 
NC1=NCC2c3ccccc3Cc3ccccc3N12 (stereo not given) | -7.97% [at 35.3 µM] | 
Cc1ccc(C)c(N)c1 | 4.45% | 
O=C1N(c2ccccc2)c2ccccc2C1(Cc1ccncc1)Cc1ccncc1 | -0.154% [at 35.3 µM] | 
COC(=O)c1ccc(OC)cc1 | 1.69% | 
Cc1ccsc1C(=CCCN1CCC[C@@H](C(=O)O)C1)c1sccc1C | 1.52% [at 35.3 µM] | 
CC1=NN(c2cc(Cl)c(S(=O)(=O)O)cc2Cl)C(=O)C1N=Nc1ccc(S(=O)(=O)O)cc1 (stereo not given) | -8.95% | 
Cc1onc(-c2ccccc2)c1C(=O)Cl | -1.1% [at 35.3 µM] | 
CCCCCOc1ccc(C2SC(=O)NC2=O)cc1OCC (stereo not given) | -5.37% [at 35.3 µM] | 
C=CCCC=C | 15.7% | 
CCCCCCCCOC(=O)CCCCCCCCC(=O)OCCCCCCCC | 2.26% | 
CC1=CC(=O)CC(C)(C)C1=O | -6.93% | 
CN1CCN(c2c(F)cc3c(=O)c(C(=O)O)cn4c3c2SCC4)CC1 | 8.24% [at 35.3 µM] | 
CCC(=O)O[C@]1(C(=O)SCF)[C@H](C)C[C@H]2[C@@H]3C[C@H](F)C4=CC(=O)C=C[C@]4(C)[C@@]3(F)[C@@H](O)C[C@@]21C | 7.95% [at 35.3 µM] | 
NS(=O)(=O)c1cc(-c2nn[nH]n2)c(NCc2cccs2)cc1Cl | 4.88% [at 35.3 µM] | 
CCN1CC(CCN2CCOCC2)C(c2ccccc2)(c2ccccc2)C1=O (stereo not given) | 19.6% [at 35.3 µM] | 
